Screening results: PubChem BioAssay, The Scripps Research Institute Molecular Screening Center
Most compounds without a hit are left out; they make up all but 3.5% or so of the library.
GPR151 ag: activators of human GPR151, primary screen, cell-based, PathHunter beta-arrestin, luminescence | G-protein coupled receptor 151 (Homo sapiens), Q8TDV0 | PathHunter beta-arrestin GPR151 cells | activation, % at 11.2 µM | actives 1% (n = 650,000) | AID 1508602, 2020; in the data active = activation above about 4.9%;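 also: 0% = median of compound wells and 100% = cells with positive control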
TEAD-YAP block: TEAD-YAP interaction inhibition, primary screen, TEAD-YAP interaction inhibitor project, luminescence, HEK-TIYL cells; TEAD-Gal4/YAP UAS-luciferase luminescence; inhibition, % at 9.12 µM; actives 1.4% (n = 640,000); AID 1259422, 2018; in the data active = inhibition above about 32%;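 also: 0% = median of test compound wells and 100% = reference inhibitor wells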
FBW7 activator: FBW7 E3 ligase activators, primary screen, biochemical, AlphaScreen, human. AID 1259310, 2017. actives 0.13% (n = 650,000). normalized activity (activation), % at 26.1 µM. AlphaScreen FBW7–phospho-cyclin E peptide binding, activator screen. F-box/WD repeat-containing protein 7 (Homo sapiens), Q969H0; in the data active = normalized activity above about 1.9%;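 also: purified mutant Fbw7 with reduced substrate affinity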
MITF primary: MITF inhibitors, primary screen, biochemical, AlphaScreen, human; Microphthalmia-associated transcription factor (Homo sapiens), O75030; AlphaScreen MITF homodimerization, bead proximity signal; inhibition, % at 2.6 µM; actives 0.91% (n = 650,000); in the data active = inhibition above about 50%;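 also: 0% = vehicle wells with protein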
GPR151 conf act: GPR151 activators, triplicate retest, confirmation, cell-based, PathHunter beta-arrestin, luminescence. shares compounds with GPR151 ag. 6,700 tested, under 10 active. activation, % at 11.2 µM. GPR151 PathHunter beta-arrestin cells, 90 min; % of EA-reagent control over plate median. AID 1508609, 2020;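 active = mean percent activation across replicates above the confirmation screen cutoff of 4.91%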
GPR119 counter: GPR119 activators in beta-arrestin cells, counter-screen for GPR151 activator project, cell-based, PathHunter beta-arrestin, luminescence, triplicate; actives 0.3% (n = 6,700); activation, % at 11.2 µM; shares compounds with GPR151 ag; 90 min; 0 = compound-well median, 100 = enzyme-acceptor control; AID 1508611, 2020;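 active = mean percent activation in the counterscreen above 29.09%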;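 also: counterscreen on off-target GPR119 to flag nonselective hits from the GPR151 activator screen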
Target sequence (Q8TDV5 whole entry, looked up): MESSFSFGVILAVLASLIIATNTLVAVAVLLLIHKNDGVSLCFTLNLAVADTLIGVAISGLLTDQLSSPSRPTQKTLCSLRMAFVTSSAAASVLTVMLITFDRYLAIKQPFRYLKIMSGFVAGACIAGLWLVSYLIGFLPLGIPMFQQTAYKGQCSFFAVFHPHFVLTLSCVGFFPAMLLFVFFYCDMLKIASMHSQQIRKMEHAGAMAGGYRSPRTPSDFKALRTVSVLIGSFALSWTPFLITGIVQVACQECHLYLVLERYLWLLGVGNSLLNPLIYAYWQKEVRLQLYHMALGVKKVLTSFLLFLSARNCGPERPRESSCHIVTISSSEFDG
* = called active by the depositor; . = no result shown.

SMILES | GPR151 ag | TEAD-YAP block | FBW7 activator | MITF primary | GPR151 conf act | GPR119 counter
CCCOc1ccc(C(N)=O)cc1OC | 5.6* | 4 | 0 | 21 | 1 | 7
COc1ccc(Cl)cc1NC(=O)CN(C)CC(=O)Nc1ccc(Br)cc1 | 7.5* | 5 | 0 | 6 | 1 | 1
COc1ccc(S(=O)(=O)Nc2ccccc2SC)cc1Cl | 5.2* | -3 | 0 | -2 | -1 | -4
c1nc(NCC2CCCO2)c2c3c(sc2n1)CCCC3 (configuration not stated) | 1 | -2 | 0 | -1 | . | .
COCCn1nnnc1CN1CCCCCC1 | 0 | 8 | 0 | 10 | . | .
CCOC(=O)C(=CNc1cc(C)nn1-c1ccccc1)C(=O)OCC | 6.6* | 0 | 0 | 0 | -1 | -10
O=C(CCCn1nc(-c2ccccc2)c2ccccc21)NCc1ccccn1 | 7.6* | 3 | 0 | 7 | 0 | -7
O=C(Nc1ccccn1)c1ccccc1Cl | 6.0* | -21 | 0 | -2 | -1 | -17
O=C(Nc1ccc2nn(-c3ccccc3)nc2c1)c1ccc(-c2cccc([N+](=O)[O-])c2)o1 | 5.1* | 1 | 0 | -1 | 0 | 12
N#CCSc1nc2ccccc2c(=O)n1CCCC(=O)NCc1ccccc1 | -1 | -10 | 0 | -3 | . | .
Cc1cccc(CN2CCN(Cc3ccccc3-c3ccc(C)o3)CC2CCO)n1 (configuration not stated) | -1 | 7 | 0 | 7 | . | .
CCNc1nc(NCc2cccnc2)c2ncn(C(C)C)c2n1 | -1 | 0 | 0 | 5 | . | .
COC(=O)CN1C(=O)S/C(=C/c2cccc([N+](=O)[O-])c2O)C1=O | 5.3* | 4 | 0 | 14 | 0 | -12
CC(=O)c1c(C)nnn1-c1nonc1C | 5.1* | 8 | 1 | 15 | 1 | -4
CCOC(=O)c1ccc(N2NC(=O)/C(=C/c3ccc(C)o3)C2=O)cc1 | 1 | 7 | 0 | 5 | . | .
CC1(C)CC(=O)c2c(oc3c(Cl)cc(NS(=O)(=O)c4ccccc4)cc23)C1 | 1 | 13 | 0 | 10 | . | .
N#C/C(=C\c1ccc(Cl)c([N+](=O)[O-])c1)c1nn(CCO)c(N)c1C#N | 0 | 1 | 0 | 8 | . | .
O=C(NCc1ccc(-c2nc3ccccc3o2)cc1)c1ccco1 | 1 | 1 | 1 | 10 | . | .
COC(=O)C1=C(N)N(c2ccc(S(N)(=O)=O)cc2)C2=C(C(=O)CC(C)(C)C2)C1c1ccc2c(c1)OCO2 (configuration not stated) | 0 | 12 | 0 | 3 | . | .
CC(C)(C)C(=O)NC(=O)Nc1ncc(S(C)(=O)=O)c(-c2ccc(C(F)(F)F)cc2)n1 | 8.0* | -1 | 0 | -3 | -1 | -5
C=CC[N+](CC)(CC)CCCNC(=O)c1c(O)c2c([nH]c1=O)CCCC2 | 1 | 1 | 0 | 16 | . | .
Cc1cc(C)c(NC(=O)c2cc([N+](=O)[O-])ccc2N2CCOCC2)c(C)c1 | 0 | 2 | 0 | -4 | . | .
COc1cc(C)ccc1OCCCN1CCCCCC1 | 2 | 0 | 0 | 9 | . | .
CC(=O)c1ccc(Nc2c(C)n(C)n(-c3ccccc3)c2=O)cc1 | 1 | -2 | 0 | -1 | . | .
COc1ccc(-c2nc3ncnc(NCc4nc5ccccc5[nH]4)c3[nH]2)cn1 | -1 | -4 | 0 | 15 | . | .
OCC1CCN(C2CCCN(C3CCN(c4cccc(Cl)c4)CC3)C2)CC1 (configuration not stated) | 5.1* | -2 | 0 | 6 | 0 | -4
COc1ccc(/C=N/N=c2\sc3ccccc3n2C)c(OC)c1 | 9.2* | -44 | 0 | 4 | 0 | 6
O=C(COc1ccccc1)NCCSc1nc2ccccc2s1 | 1 | -6 | 0 | -20 | . | .
Cc1cccnc1NC(=S)NC(=O)c1cccc(Cl)c1 | 5.0* | -77 | 0 | 3 | 1 | 15
